HTR5A ag ctr: activates human HTR5A in OPRM1-OPRD1 agonist counter-screen; P47898; AID 504692; 340,000 tested, 0.61% active; activation, % at 9.3 µM; HTR5A agonist assay, luminescence, cell-based; in the data active = activation mostly above about 9.5%, no sharp cut-off; inactive = mostly below about 7.6%
Target sequence (P47898 whole entry, looked up): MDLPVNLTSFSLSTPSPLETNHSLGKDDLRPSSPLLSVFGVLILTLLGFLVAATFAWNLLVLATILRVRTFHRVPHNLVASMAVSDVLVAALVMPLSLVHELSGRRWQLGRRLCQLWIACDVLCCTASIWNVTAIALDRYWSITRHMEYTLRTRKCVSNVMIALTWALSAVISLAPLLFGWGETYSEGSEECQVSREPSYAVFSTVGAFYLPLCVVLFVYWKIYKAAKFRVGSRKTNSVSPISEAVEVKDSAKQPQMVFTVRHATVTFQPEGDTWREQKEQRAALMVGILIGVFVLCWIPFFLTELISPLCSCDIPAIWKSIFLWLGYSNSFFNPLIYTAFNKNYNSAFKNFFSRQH
HTR5A inv ctr: counter-screen for OPRM1-OPRD1 inverse agonists: human HTR5A inverse agonism | P47898 | HTR5A cell line, luminescence | inhibition, % at 9.3 µM | 340,000 tested, 0.083% active | AID 504634; in the data active = inhibition mostly above about 23%, no sharp cut-off; inactive = mostly below about 18%
MOR-DOR inv ag-1: inverse agonists of human mu-delta opioid receptor heterodimerization; P35372+P41143; cell-based MOR-DOR heterodimer luminescence, inverse agonism; inhibition, % at 9.3 µM; 340,000 tested, 0.21% active; AID 504357; in the data active = inhibition above about 22%, passing the limit was not always enough
MOR-DOR ag-1: agonists of human mu-delta opioid receptor heterodimerization; 340,000 tested, 0.3% active; activation, % at 9.3 µM; P35372+P41143; cells, OPRM1-OPRD1 heterodimerization, luminescence
MOR-DOR inv ag-2: opioid heterodimer inverse agonism, HTR5A counter-screen. shares compounds with HTR5A inv ctr. U2OS counter-screen cells, complementation luminescence. inhibition, % at 9.3 µM. 190 tested, under 10 active. AID 504912; call rule not given here
HTR5A inv conf: confirmation of human HTR5A inverse agonists; AID 504916; inhibition, % at 9.3 µM; 190 tested, under 10 active; HTR5A-expressing cells, inverse agonism, luminescence; shares compounds with HTR5A inv ctr; call rule not given here
MOR-DOR ag-2: counter-screen for HTR5A agonists: OPRM1-OPRD1 heterodimerization agonism | shares compounds with HTR5A ag ctr | U2OS counter-screen cells, complementation luminescence, 3 h | activation, % at 9.3 µM | 800 tested, 13% active
HTR5A ag conf: HTR5A (human) agonism, confirmation. shares compounds with HTR5A ag ctr. 800 tested, 17% active. AID 504915. HTR5A agonist cell assay, luminescence. activation, % at 9.3 µM; in the data active = activation above about 17%
Numbers stand for hits. Rows were chosen to be rich in hits. Some 1.1% of all compounds tested hit in one or more screens of this group. Cut-off read from the data, not from the text of the source, unless noted: active = activation above about 18%; inactive = the rest.

How did CCSc1nnc(NC(=O)c2cccc3ccccc23)s1 do in these assays?
HTR5A ag ctr: inactive; HTR5A inv ctr: inactive; MOR-DOR inv ag-1: inactive; MOR-DOR ag-1: inactive

How did C=CCn1c(SCC(=O)Nc2ccc(F)cc2)nc2cc(C(=O)O)ccc2c1=O do in these assays?
HTR5A ag ctr: inactive; HTR5A inv ctr: 43.4; MOR-DOR inv ag-1: inactive; MOR-DOR ag-1: inactive; MOR-DOR inv ag-2: inactive; HTR5A inv conf: inactive

How did CC(C)c1ccc(NC(=O)NCc2cccnc2)cc1 do in these assays?
HTR5A ag ctr: inactive; HTR5A inv ctr: inactive; MOR-DOR inv ag-1: inactive; MOR-DOR ag-1: inactive

How did CCN1CCN(CC(O)COc2ccc(Cl)cc2)CC1 (centres undefined) do in these assays?
HTR5A ag ctr: inactive; HTR5A inv ctr: inactive; MOR-DOR inv ag-1: inactive; MOR-DOR ag-1: inactive

What do the screens show for `Nc1c(C(=O)Nc2ccc(S(=O)(=O)N3CCCC3)cc2)sc2nc3ccc(OC(F)(F)F)cc3cc12`?
HTR5A ag ctr: 15.1; HTR5A inv ctr: inactive; MOR-DOR inv ag-1: inactive; MOR-DOR ag-1: inactive; MOR-DOR ag-2: 23.7; HTR5A ag conf: inactive

What do the screens show for `O=C(COc1coc(CN2CCc3ccccc3C2)cc1=O)Nc1ccc(F)cc1F`?
HTR5A ag ctr: inactive; HTR5A inv ctr: 63.1; MOR-DOR inv ag-1: inactive; MOR-DOR ag-1: inactive; MOR-DOR inv ag-2: inactive; HTR5A inv conf: inactive

What do the screens show for `COc1cccc(-c2nc(CS(=O)(=O)CC(=O)NCCN3CCOCC3)c(C)o2)c1`?
HTR5A ag ctr: inactive; HTR5A inv ctr: inactive; MOR-DOR inv ag-1: inactive; MOR-DOR ag-1: inactive

Results for COc1ccc(OC)c(NC(=S)N(CCc2c(C)[nH]c3ccccc23)Cc2cccs2)c1 ?
HTR5A ag ctr: inactive; HTR5A inv ctr: inactive; MOR-DOR inv ag-1: inactive; MOR-DOR ag-1: inactive

What do the screens show for `COc1ccc2c(c1)Cc1sc(NC(C)=O)nc1-2`?
HTR5A ag ctr: 15; HTR5A inv ctr: inactive; MOR-DOR inv ag-1: inactive; MOR-DOR ag-1: inactive; MOR-DOR ag-2: inactive; HTR5A ag conf: inactive

How did Cn1c(CCNC(=O)c2ccccc2F)nnc1SCC(=O)Nc1nncs1 do in these assays?
HTR5A ag ctr: 20; HTR5A inv ctr: inactive; MOR-DOR inv ag-1: inactive; MOR-DOR ag-1: inactive; MOR-DOR ag-2: inactive; HTR5A ag conf: inactive

How did O=C(O)C1CCCCC1C(=O)NCCc1c[nH]c2ccccc12 (centres undefined) do in these assays?
HTR5A ag ctr: 45; HTR5A inv ctr: inactive; MOR-DOR inv ag-1: inactive; MOR-DOR ag-1: inactive; MOR-DOR ag-2: inactive; HTR5A ag conf: inactive

How did Cc1cc(-c2ccccc2C(=O)NC2CCCCC2)on1 do in these assays?
HTR5A ag ctr: 15; HTR5A inv ctr: inactive; MOR-DOR inv ag-1: inactive; MOR-DOR ag-1: inactive; MOR-DOR ag-2: inactive; HTR5A ag conf: inactive

Results for CSc1ccc(/C=C/c2ccc3cccc(O)c3n2)cc1 ?
HTR5A ag ctr: inactive; HTR5A inv ctr: 23.6; MOR-DOR inv ag-1: inactive; MOR-DOR ag-1: inactive; MOR-DOR inv ag-2: inactive; HTR5A inv conf: inactive

How did O=C(Nc1cccc([N+](=O)[O-])c1)c1ccc2ccccc2c1O do in these assays?
HTR5A ag ctr: inactive; HTR5A inv ctr: inactive; MOR-DOR inv ag-1: inactive; MOR-DOR ag-1: inactive

What do the screens show for `Cc1cc(C(=O)NNc2ccccc2F)no1`?
HTR5A ag ctr: inactive; HTR5A inv ctr: inactive; MOR-DOR inv ag-1: inactive; MOR-DOR ag-1: inactive

How did COC(=O)c1ccc(Cn2cc(Cl)cn2)cc1 do in these assays?
HTR5A ag ctr: 24; HTR5A inv ctr: inactive; MOR-DOR inv ag-1: inactive; MOR-DOR ag-1: inactive; MOR-DOR ag-2: inactive; HTR5A ag conf: inactive

What do the screens show for `Cc1ccsc1/C=C/c1ccc2cccc(O)c2n1`?
HTR5A ag ctr: inactive; HTR5A inv ctr: 32.1; MOR-DOR inv ag-1: inactive; MOR-DOR ag-1: inactive; MOR-DOR inv ag-2: inactive; HTR5A inv conf: inactive

What do the screens show for `CCN1C(=O)[C@H]2[C@@H](c3ccc(C)cc3)N3C(=O)N(c4ccc(OC)cc4)C(=O)[C@@]3(C)[C@H]2C1=O`?
HTR5A ag ctr: inactive; HTR5A inv ctr: inactive; MOR-DOR inv ag-1: inactive; MOR-DOR ag-1: inactive

What do the screens show for `Cc1ccc2nc3c(c(Nc4ccc5c(c4)OCCO5)c2c1)CCC3`?
HTR5A ag ctr: 41; HTR5A inv ctr: inactive; MOR-DOR inv ag-1: inactive; MOR-DOR ag-1: inactive; MOR-DOR ag-2: inactive; HTR5A ag conf: 60

How did Cn1c(NNC(=O)c2ccccc2F)cc(=O)n(C)c1=O do in these assays?
HTR5A ag ctr: inactive; HTR5A inv ctr: inactive; MOR-DOR inv ag-1: inactive; MOR-DOR ag-1: inactive

How did COc1ccc(S(=O)(=O)N2CCN(Cc3cc(=O)n4ccccc4n3)CC2)cc1 do in these assays?
HTR5A ag ctr: 16; HTR5A inv ctr: inactive; MOR-DOR inv ag-1: inactive; MOR-DOR ag-1: inactive; MOR-DOR ag-2: inactive; HTR5A ag conf: inactive

Results for Cc1cc(F)ccc1S(=O)(=O)N1CCCOC1CNC(=O)C(=O)NCCc1c[nH]c2ccccc12 (centres undefined) ?
HTR5A ag ctr: 16.2; HTR5A inv ctr: inactive; MOR-DOR inv ag-1: inactive; MOR-DOR ag-1: inactive; MOR-DOR ag-2: 42.8; HTR5A ag conf: inactive

What do the screens show for `Cc1csc(NC(=O)C2CCN(S(=O)(=O)c3ccccc3F)CC2)n1`?
HTR5A ag ctr: inactive; HTR5A inv ctr: inactive; MOR-DOR inv ag-1: inactive; MOR-DOR ag-1: inactive

What do the screens show for `COc1cccc(NC(=O)/C=C/c2ccc(S(=O)(=O)N3CCOCC3)cc2)c1`?
HTR5A ag ctr: inactive; HTR5A inv ctr: inactive; MOR-DOR inv ag-1: inactive; MOR-DOR ag-1: inactive

How did Cc1ccc(NC(=S)N/N=C2/CCCCc3ccccc32)cc1 do in these assays?
HTR5A ag ctr: inactive; HTR5A inv ctr: 43.6; MOR-DOR inv ag-1: inactive; MOR-DOR ag-1: inactive; MOR-DOR inv ag-2: inactive; HTR5A inv conf: inactive

What do the screens show for `Cc1cccc(NC(=O)N2CCC(NC(=O)C3CCCCC3)CC2)c1`?
HTR5A ag ctr: 17; HTR5A inv ctr: inactive; MOR-DOR inv ag-1: inactive; MOR-DOR ag-1: inactive; MOR-DOR ag-2: inactive; HTR5A ag conf: inactive

Results for CCOc1cc(C(c2c(C)[nH][nH]c2=O)c2c(C)[nH][nH]c2=O)cc([N+](=O)[O-])c1O ?
HTR5A ag ctr: inactive; HTR5A inv ctr: 28.7; MOR-DOR inv ag-1: inactive; MOR-DOR ag-1: inactive; MOR-DOR inv ag-2: 41.7; HTR5A inv conf: inactive

Results for Cc1ccc(S(=O)(=O)N[C@H](C(=O)OCC(=O)NC(=O)c2cccn2C)C(C)C)cc1 ?
HTR5A ag ctr: inactive; HTR5A inv ctr: inactive; MOR-DOR inv ag-1: inactive; MOR-DOR ag-1: inactive

High-throughput results from PubChem.
